Bioassay records from PubChem BioAssay.
Rows were chosen to be rich in hits. Some 13% of all compounds tested hit in one or more screens of this group.
G9a block: qHTS Assay for Inhibitors of Histone Lysine Methyltransferase G9a; Histone-lysine N-methyltransferase EHMT2 (Homo sapiens), Q96KQ7; G9a H3K9 monomethylation, AlphaScreen, 2 h; Potency, µM (top dose mostly 102 µM), inactives show at the highest dose activity, negative = inhibition, most hits filed as inhibitors; actives 8.8% (n = 350,000); note: potency is the fitted concentration of half-maximal effect; % is set by controls: 0 for no effect and ±100 for the full control effect; nearly all actives have a fitted effect of over 75% in size
Target sequence (Q96KQ7 913-1193 limits assumed): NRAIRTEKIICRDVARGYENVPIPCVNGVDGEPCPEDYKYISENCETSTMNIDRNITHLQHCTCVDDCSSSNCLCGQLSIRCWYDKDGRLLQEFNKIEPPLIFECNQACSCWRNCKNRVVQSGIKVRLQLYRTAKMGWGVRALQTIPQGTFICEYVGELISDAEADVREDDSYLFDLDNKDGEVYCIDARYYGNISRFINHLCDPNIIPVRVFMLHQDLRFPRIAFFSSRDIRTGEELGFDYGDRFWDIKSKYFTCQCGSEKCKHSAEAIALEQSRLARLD
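Chemiluminescent proximity detection of H3K9 monomethylation, read after 10 min bead incubation in the dark. Reaction: 20 nM G9a, 500 nM biotin-H3K9 peptide, 20 uM SAM cofactor, 2 h, room temperature, following 15 min enzyme-compound preincubation.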
Sfp PPTase inh: qHTS Assay for Inhibitors of Bacillus subtilis Sfp phosphopantetheinyl transferase (PPTase) | Biochemical Sfp PPTase activity, qHTS | actives 3.5% (n = 310,000) | Potency, µM, without a hit: largest response in the series, negative = inhibition, most hits filed as inhibitors;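 note: the enzyme is Sfp with the accession as filed and its product quenches rhodamine fluorescence; potency is the fitted concentration of half-maximal effect; 0% = enzyme reaction without inhibitor and -100% = no enzyme wells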
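After 15 min at room temperature with compound, 15 nM Sfp received 5 uM rhodamine-CoA plus 12.5 uM BHQ-2-ybbR (50 mM Hepes pH 7.6, 10 mM MgCl2). Rate came from the fluorescence difference over 30 min, ex 525/em 598 nm.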
miR-21 act: qHTS Assay for Modulators of miRNAs and/orActivators of miR-21 | HeLa miR-21 FLuc reporter, luciferase, 48 h | Potency, µM (series often up to 38.3 µM), inactives show at the top dose activity change, positive = activation, usual class: activators | 340,000 tested, under 10 active | AID 2288, 2010;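 note: % of control where 0% means no effect; miR-21 action dims this reporter so a rising signal means less miR-21 action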
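Compounds were titrated across several concentrations (up to approximately 40 uM) and incubated 48 hours with HeLa miR-21-FLuc reporter cells (miR-21 target sequence downstream of FLuc, endogenous miR-21). Readout was firefly luciferase luminescence after lytic detection reagent.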
ALDH1A1 block: qHTS Assay for Inhibitors of Aldehyde Dehydrogenase 1 (ALDH1A1); Aldehyde dehydrogenase 1A1 (Homo sapiens), P00352; Purified ALDH1A1, NADH fluorescence, propionaldehyde substrate; Potency, µM (titrated, usually from 75.3 µM), for the others: top-dose activity, negative = inhibition, actives largely listed as inhibitors; actives 7.3% (n = 220,000); active = well fitted inhibition curve with a large enough effect, not every such curve was filed as active; inconclusive = small, poorly fitted or top-dose-only effect, or another doubt; inactive = no such curve, though single readings can be large or run the other way;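 note: potency is the fitted concentration of half-maximal effect; plate controls were no enzyme wells and a reference inhibitor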
KDM4E inh: qHTS Assay for Inhibitors of Human Jumonji Domain Containing 2E (JMJD2E); Lysine-specific demethylase 4E (Homo sapiens), B2RXH2; JMJD2E catalytic domain, FDH-coupled NADH fluorescence (FDH is formaldehyde dehydrogenase); Potency, µM (series often up to 57.1 µM), for the others: at the top dose activity change, negative = inhibition, actives largely listed as inhibitors; actives 1.6% (n = 230,000); AID 2147, 2009; active = well fitted inhibition curve with a large enough effect, not every such curve was filed as active; inconclusive = small, poorly fitted or top-dose-only effect, or another doubt; inactive = no such curve, though single readings can be large or run the other way;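 note: potency is the fitted concentration of half-maximal effect; 0% = wells with enzyme and -100% = buffer wells without enzyme; nearly all actives have a fitted effect of over 50% in size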
Target sequence (B2RXH2 1-337 limits assumed): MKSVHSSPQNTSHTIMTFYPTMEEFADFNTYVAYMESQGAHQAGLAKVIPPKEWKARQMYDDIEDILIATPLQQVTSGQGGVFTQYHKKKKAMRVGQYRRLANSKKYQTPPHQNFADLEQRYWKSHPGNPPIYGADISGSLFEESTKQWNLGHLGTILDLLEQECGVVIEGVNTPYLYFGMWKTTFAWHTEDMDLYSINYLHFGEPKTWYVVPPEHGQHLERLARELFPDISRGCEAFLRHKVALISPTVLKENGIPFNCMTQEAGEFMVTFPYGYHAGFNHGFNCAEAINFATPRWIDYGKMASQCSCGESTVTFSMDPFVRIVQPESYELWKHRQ
Lamin A splicing: qHTS Assay for Modulators of Lamin A Splicing; HeLa LMNA splicing GFP/RFP minigene ratio, 48 h; Potency, µM (titrated, usually from 46.1 µM), without a hit: top-dose ratio change, negative = inhibition, actives largely listed as inhibitors; actives 0.01% (n = 200,000); AID 1487, 2009; active = well fitted inhibition curve with a large enough effect in the signal ratio, with a control signal flat, not every such curve was filed as active; inconclusive = small, poorly fitted or top-dose-only effect, or effect the other way, or a change in a side signal; the % refers to the signal ratio; note: potency is the fitted concentration of half-maximal effect; % is set by controls: 0 for no effect and ±100 for the full control effect
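Read-out is the ratio of GFP to DsRed2 object intensity, acquired by 488 nm laser-scanning cytometry on HeLa lamin A-EGFP minigene reporter cells. Compound incubation 48 hrs at 37 °C in Opti-MEM with 2% FBS; DMSO 0.5% final.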
The depositor's hits bear a star; ? = inconclusive; · = not tested or not shown; ! = not confirmed by another sample; [ ] = dose if it differs, or a comment. Unless noted, calls come from the whole dose curve; as a rule, active = well fitted curve in the direction sought with a large enough effect; inconclusive = small, poorly fitted or top-dose-only effect, or another doubt; inactive = no such curve, though single readings can be large; an effect the other way counts as inactive or inconclusive.

SMILES	G9a block	Sfp PPTase inh	miR-21 act	ALDH1A1 block	KDM4E inh	Lamin A splicing
COc1ccc(OCCCCN(C)Cc2ccccc2)cc1	?	-26%	-2%	·	·	·
C=CCN=C1SC(CC)C(=O)N1S(=O)(=O)c1ccc(C)cc1 (stereo not given)	10%[12.7 µM]	-19%	-1%	6.3µM*	-3%	-7%
O=C(Cn1c(=O)n(-c2ccccc2)c(=O)c2c3c(sc21)CCCC3)Nc1ccc(F)cc1F	-32%[59 µM]	·	0%	·	·	·
Cc1cc(C(=O)Cn2ncc(Cl)c(Cl)c2=O)c(C)n1CC(F)(F)F	18%[59 µM]	6%	?	?	-4%	?
COc1cccc(C(=O)NCCS(=O)(=O)N2CCc3ccccc3C2)c1	-40%	·	·	·	·	·
CCOC(=O)C1=C(CN2CCN(c3ccccc3F)CC2)NC(=O)NC1c1ccc(OC)cc1 (stereo not given)	-39%[59 µM]	·	1%	·	·	-18%[46 µM]
COc1ccc(-c2cc(=O)oc3c(C)c(OCc4nn[nH]n4)ccc23)cc1	?	2%	1%	?	?	3%
CN1CCN(c2ccc(Cl)cc2NS(=O)(=O)c2ccccc2Cl)CC1	?	-10%	-15%	14µM*	-1%	5%
COc1cccc(CN2CCN(C(=O)c3cccc(OC)c3)CC2)c1	20µM*	79µM*	-1%	·	·	·
O=C(NCCNC(=O)c1ccco1)c1ccc(F)cc1	-2%	23%	-2%	13%	-1%	·
COc1ccc(OC)c(Nc2nc(-c3sc(N)nc3C)cs2)c1	32µM*	8.9µM*	-16%	?	-12%	-15%
Cc1ccc(C(=O)NC(=S)Nn2cnnc2)cc1	10µM*	28µM*	-33%	20µM*	-9%	-8%
O=C(Nc1ccc2oc(-c3ccncc3)nc2c1)c1ccc(Br)o1	32µM*	4%	-6%	·	·	·
Cc1cc(C)c(S(=O)(=O)Nc2ccc(-c3ccc(N4CCCCCC4)nn3)cc2)c(C)c1	-7%[59 µM]	·	-27%	·	·	?
S=C(NCCCN1CCOCC1)Nc1ccc(Cl)cc1	18%[59 µM]	15%	1%	-3%	7%	?
NCc1cc2c3c(c1)CCCN3CCC2	16µM*	-3%	0%	·	·	·
CSC1=NC(C)(C)C=C(/C=C/c2c(Cl)cccc2Cl)N1	40µM*	-3%	19%	?	5%	?
O=C(NCCS(=O)(=O)N1CCN(c2ccccc2F)CC1)C(c1ccccc1)c1ccccc1	-5%[59 µM]	·	-2%	·	·	4%[46 µM]
O=C(CCCN=C1NS(=O)(=O)c2ccccc21)OCc1ccccc1	45µM*	·	·	·	·	·
Cc1ccc2c(c1)NC(=O)C(CC(=O)NCCCN1CCCC1)O2 (stereo not given)	-6%	13%	-8%	6%	-19%	-5%
COc1ccccc1-c1c(C(F)(F)F)oc2cc(OC(=O)c3ccc([N+](=O)[O-])cc3)ccc2c1=O	25µM*	11%	-3%	?	-6%	?
COc1ccc(NC(=O)CSc2nnc(N)s2)cc1	79µM*!	16%	-15%	?	5%	8%
COc1cccc(CNC(=O)c2c3c(nc4ccccc24)C(=O)N(C2CCCCC2)C3)c1	0%[59 µM]	·	18%	·	·	-19%[46 µM]
O=C(CSc1ccc2c(c1)OCCO2)Nc1ccc2c(c1)OCO2	-10%[59 µM]	16%	-8%	?	-8%	?
CCN1CCOC(=O)C1CC(=O)Nc1cc(C)cc(C)c1 (stereo not given)	3.5µM*	·	-27%	·	·	·
SMILES	G9a block	Sfp PPTase inh	miR-21 act	ALDH1A1 block	KDM4E inh	Lamin A splicing
COc1cccc(C(=O)NC(=S)Nc2ccc3oc(=O)ccc3c2)c1	40µM*	-27%	-8%	1.4µM*	2%	-13%
CCOC(=O)c1nnc2c(-c3ccc(Cl)cc3)c(C)nn2c1C	?	·	-16%	·	·	·
COc1ccccc1N1CCN(S(=O)(=O)c2c(C(=O)N3CCOCC3)c(C)n(C)c2C)CC1	-3%[59 µM]	12%	0%	·	·	·
CCC(=O)N(Cc1cc(=O)[nH]c2ccccc12)c1ccccc1C	45µM*	-4%	-9%	-8%	-3%	·
CCCC(=O)N1CCN(c2ccc(NC(=O)c3ccc4c(c3)OCCO4)cc2)CC1	?	7%	1%	·	·	·
O=C(CC1CS(=O)(=O)CC1CC(=O)Nc1ccc2c(c1)OCCO2)Nc1ccc2c(c1)OCCO2 (stereo not given)	·	22µM*	-66%	?	0%	·
COc1cccc(-c2cc(C(=O)Nc3ccc4c(c3)OCCO4)c3ccccc3n2)c1	-5%[12.7 µM]	5%	-11%	94%	-5%	-4%
CCn1nnnc1SCC(=O)N1c2ccccc2CCc2ccccc21	?	10%	9%	2µM*	11%	-14%
COC(=O)CSc1ccc2nnc(-c3ccc(OC)c(OC)c3)n2n1	-8%	0%	-6%	1%	7%	?
CCc1cc(=O)[nH]c(SCc2nc(-c3ccc(C(F)(F)F)cc3)no2)n1	0%[59 µM]	·	-1%	·	·	7%[46 µM]
NC(=O)c1ccc(N2CCN(c3ccccc3F)CC2)c([N+](=O)[O-])c1	?	8%	12%	2%	8%	·
C/C(CC(C)C)=N\NS(=O)(=O)c1ccc(C)c([N+](=O)[O-])c1	32µM*	12%	-1%	·	?	·
COc1ccc(N=C2NC(=O)C(CO)(CO)S2)cc1	3%[59 µM]	10%	-5%	·	·	·
COCCn1cc(C(=O)NCc2cccs2)c2c3ccccc3n(C)c2c1=O	50µM*	-13%	0%	?	?	7%
CCOc1cc(CNc2ccc3c(c2)OCCO3)cc(Br)c1OC	4µM*	-6%	16%	3%	-2%	-3%
Cc1cccc(C(=O)NC(=S)N2CCN(C)CC2)c1	79µM*	-29%	-7%	12%	-1%	-7%
CCn1c(=O)n(CC)c2cc(N3CCCC3)c(NC(=O)c3cccc(Cl)c3)cc21	40µM*	-13%	9%	·	·	·
C/C(=C\C(=O)c1ccc(C)o1)Nc1ccc(C(=O)O)cc1C	71µM*	-4%	-6%	?	?	?
COc1cc(C(=O)NNC(=S)NCc2ccco2)cc(OC)c1OC	56µM*	25%	1%	-4%	2%	-8%[46 µM]
